Results on 46 compounds are retold here after PubChem BioAssay AID493014 (National Center for Advancing Translational Sciences (NCATS), 2011).

In all, about 340,000 compounds went through this assay and about 170 (0.05%) were called active. A call without a number means that no potency is given here. Inconclusive results (about 26%) are left out. Calls come from the whole dose curve; as a rule, active = well fitted inhibition curve with a large enough effect in the signal ratio, with a control signal flat (not every such curve was filed as active); inconclusive = small, poorly fitted or top-dose-only effect, or effect the other way, or a change in a side signal; inactive = flat fitted curve, though single readings scatter; the % refers to the signal ratio. The full list was thinned out, with actives kept by preference.
Potency is the fitted concentration of half-maximal effect.

This assay is described as follows: qHTS Assay to Find Inhibitors of Chronic Active B-Cell Receptor Signaling. The following applies: ABC-DLBCL IkBa-CBG/CBR reporter, luminescence ratio, 4 h; series mostly up to 46.1 µM. From the text: NIH Molecular Libraries Probe Production Network [MLPCN] NIH Chemical Genomics Center [NCGC] MLPCN Grant: 1 R03 DA031086-01A1 PI Name: Dr. R. Eric Davis NCGC Assay Overview: Diffuse large B-cell lymphoma (DLBCL) is the most common category of non-Hodgkin lymphoma, with ~20,000 new cases per year in the United States. DLBCL should be regarded as a collection of different neoplasms. Microarray gene expression analysis has defined two principal types of DLBCL, named for their similarity to normal B cell stages or activation states: a germinal center B-cell (GCB) type, and an activated B-cell (ABC) type. In ABC-DLBCL, a constitutive high-level activity of the NF-kappaB family of transcription factors has been observed (1) and NF-kappaB target genes are more highly expressed in ABC primary tumors than in GCB tumors. Functional studies have shown a constitutive high-level activity of the IkappaB (inhibitor of kappa-B) kinase (IKK) complex. […] Further analysis of DLBCL primary tumors for NF-kappaB target gene expression imply that although CARD11 is required for constitutive IKK activity in all ABC-DLBCL lines, mutations in CARD11 may be the root cause of IKK activation only in lines or tumors with such mutations. In other words, CARD11 mutations may explain NF-kappaB activation in only 10% of ABC-DLBCL cases. […] This process has been termed 'chronic active BCR signaling' (CABS). The goal of this screen is to find small-molecule inhibitors of the CABS pathway found in ABC-DLBCL lines using a cell-based assay that measures IkappaBalpa stability, which has already been extensively validated in the OCI-Ly3 line (PubChem AID:445; REF: 4). […] The assay uses green (CBG68) and red (CBR) emitting beetle luciferases [Chroma-GloTM developed by Promega Corp.] where the green luciferase is fused to IkappaBalpha and the red luciferase is present in its native state. Both luciferase genes are stably present in the TMD8 human ABC DLBCL cell line, but their expression is under the control of tetracycline-inducible promoters. Following the addition of doxycycline to induce expression of the luciferases, the green luminescence in control cultures rises only slowly because the CBG fusion partner IkappaBalpha is targeted by IKK activity for rapid degradation. In contrast, green luminescence rises rapidly in the presence of proteasome inhibitors or IKK inhibitors. The rise in red luminescence of CBR is not affected by proteasome or IKK inhibitors, and serves as normalization for cell number and nonspecific effects. Compounds were screened as a concentration-titration series that ranged from 46 uM to 3 nM.
NCGC Assay Protocol Summary: Cells were seeded in 1536-well plates at 5000 cells/4uL in IMDM medium containing 0.5% FBS, w/o phenol red, 1% penicillin/streptomycin. Then, 23 nL of compounds or DMSO were delivered to each well using a pin tool. One uL 20ng/ml doxycycline was then dispensed into white solid 1536-well plates and the plates were incubated at 37C/5% C02 in a cell incubator for 4 hrs. Then 4 uL luminescent substrate mix (in-house prepared: 150 mM Tris-Cl, pH 7.6, 3 mM MgCl2, 1% Triton X-100, 5 mM DTT, 0.2 mM CoA, 0.15 mM ATP, 5 mM D-luciferin, final concentrations) was added to each well. The plate was incubated at r.t. for 10-15 min. The plates were measured on a ViewLux plate reader for green luminescence (540/20 nm filter) and red luminescence (618/8 nm filter). The green and red luminescent signals were corrected for red and green luminescence filter overlap using previously determined filter calibration constants (determined using the procedure outlined in the Promega Technical Manual; REF 4). The %Activity was determined from the ratio of corrected green/red luminescent values. MG132 were used as control. […] Red luminescent %Activity was normalized to the difference between red luminesence in basal cells (0%Activity) and zero luminescence (-100% Activity). […]
For orientation: Quantitative high-throughput screening tests each substance at several concentrations.
As to `NC(=O)c1ccccc1N(Cc1ccccc1)S(=O)(=O)c1ccccc1`, the Potency result is “inactive”.

`CN(CCc1ccccc1)C(=O)c1cccc(NC(=O)Cc2ccc([N+](=O)[O-])cc2)c1`: the Potency entry was “inactive”.

Take `Cc1ccc(S(=O)(=O)N(C)C)cc1NC(=O)CN1c2cccc3cccc(c23)S1(=O)=O`: the Potency result is “inactive”. With `CN(C)S(=O)(=O)c1cccc(NC(=O)COc2ccc3ccccc3c2)c1` the entry was “inactive”; with `Cc1ccccc1-c1cc(C(=O)NCc2cccs2)n(CC2CC(c3cccnc3)=NO2)n1` (stereo unspecified), “inactive”. With `Cc1cccc(C)c1Nc1nnc(SCC(=O)NCCCN2CCCC2=O)s1` the entry was “inactive”. With `CCc1ccc(C(=O)NNC(=O)C2CCN(c3ncnc4sc(C)c(C)c34)CC2)cc1` the entry was “inactive”; with `COCCCNC(=O)CC1C[C@H](C(=O)N2CCCCC2)[C@@]2(CCc3ccccc3)c3[nH]c4ccccc4c3CCN2C1=O` (stereo partly specified), “inactive”; with `COc1ccc(CCN(C)C(=O)C23CC4CC(CC(Cl)(C4)C2)C3)cc1OC`, “inactive”.

With `CSc1ccccc1NC(=O)c1cnc2sc(C)cn2c1=O`, the Potency entry is “inactive”. With `Cc1ccc(C)c(OCCC(=O)Nc2cccc(S(=O)(=O)N3CCCC3)c2)c1` the entry was “inactive”.

Take `CC1CCCCC12NC(=O)N(CC(=O)OCc1c(F)cccc1Cl)C2=O` (stereo unspecified): the Potency result was “inactive”.

For the compound `Cc1ccc2nc(NC(=O)CSc3nc(=O)n(CCCN(C)C)c4c3CCC4)sc2c1`, the Potency entry was “inactive”. To `CCC(CC)COC(=O)C1=C(C)NC(=O)NC1c1ccc([N+](=O)[O-])cc1` (stereo unspecified) belongs “inactive”; to `CSCCC1NC(=O)N(CC(=O)Nc2cccc(S(=O)(=O)N3CCCCCC3)c2)C1=O` (stereo unspecified), “inactive”; to `CC/C(=N\NC(=S)NC(C)C)c1ccc(OC(F)F)cc1`, 22.4 µM (active).

Take `COC(=O)[C@]1(C)N[C@H](c2ccc(-c3ccc(Cl)c(Cl)c3)cc2)[C@@H]2C(=O)N(C)C(=O)[C@@H]21`: the Potency result was “inactive”. In the case of `O=C(OCc1cc(=O)n2ccsc2n1)C1(c2ccc(Cl)cc2)CC1`, the Potency entry was “inactive”. To `CC1CCc2sc(C(=O)NCC(c3ccco3)N3CCCCC3)cc2C1` (stereo unspecified) belongs “inactive”; to `COc1ccc(/C=C(\C#N)C(=O)NCCCn2ccnc2)cc1`, “inactive”. Turning to `COc1cc(/C=C2\Oc3ccc(C#Cc4ccc(O)cc4)cc3C2=O)cc(OC)c1`, the Potency result is “inactive”. To `CN(CC(=O)Nc1ccc(OC(F)F)cc1)S(=O)(=O)/C=C/c1ccccc1` belongs “inactive”. To `COc1ccc(CNC(=O)/C(C#N)=C/c2cccc(OC)c2OC)cc1` belongs 11.2 µM (active).

`CC(C)CC1NC(=O)c2cc(Cl)ccc2-n2c1nc1ccccc1c2=O` (stereo unspecified): the Potency entry is “inactive”. To `Cc1ccc(CC(=O)Nc2ccc(S(=O)(=O)N3CCOCC3)cc2)cc1C` belongs “inactive”; to `Cc1ccc(NC(=O)c2cccc(S(=O)(=O)N3CCCc4ccccc43)c2)nc1`, “inactive”; to `Cc1c(C(=O)Nc2cccc(S(=O)(=O)N3CCOCC3)c2)oc2ccccc12`, “inactive”.

For the compound `CCOc1ccc(S(=O)(=O)Nc2ccc(C(=O)NCCCN3CCCC3=O)cc2)cc1`, the Potency entry is “inactive”. In the case of `CCCCNc1c(-c2ccc(OC)c(Sc3ccc(OC)cc3)c2)nc2ccc(Cl)cn12`, the Potency result was “inactive”. With `CCC1=Nc2cc(C(=O)NCCCN3CCOCC3)ccc2Sc2ccc(Br)cc21` the entry was “inactive”; with `Cc1ccc(C(=O)CN2C(=O)NC3(CCc4ccccc43)C2=O)c(C)c1` (stereo unspecified), “inactive”; with `Cc1ccc2c(CN3CCN(S(=O)(=O)c4ccccc4C(F)(F)F)CC3)cc(=O)oc2c1`, “inactive”.

Regarding `O=C(CNS(=O)(=O)c1ccc2c(c1)OCCCO2)N1CCN(c2ccc(F)cc2)CC1`, the Potency result is “inactive”.

`O=C(O)CCCn1c(=O)c2cccn2c2ccc(F)cc21`: the Potency entry was “inactive”. With `O=C(NCCc1ccco1)c1ccc(OCc2cn3ccccc3n2)cc1` the entry was “inactive”; with `Cc1cccc(C)c1NC(=O)COC(=O)c1c(C)nn(-c2ccccc2)c1C`, “inactive”. In the case of `COc1cc(C#Cc2ccc3cc(CCCO)oc(=O)c3c2)cc(OC)c1`, the Potency was 14.6 µM (active). Consider `COc1ccc(S(=O)(=O)N2CCOCC2)cc1NC(=O)c1ccc(OCC(C)C)c(OC)c1`, for which the Potency result is “inactive”. To `O=C(COc1ccc(F)cc1Br)NCC1COc2ccccc2O1` (stereo unspecified) belongs “inactive”; to `COc1ccccc1S(=O)(=O)NCc1ccc(C(=O)N(C)Cc2ccc(F)cc2)cc1`, “inactive”; to `Cc1ccnc(N2C(=O)c3ccc([N+](=O)[O-])cc3C2=O)c1`, “inactive”. To `COc1ccc(C)cc1NC(=O)CN1c2cccc3cccc(c23)S1(=O)=O` belongs “inactive”; to `O=C1OC[C@@H]2CCCN2C(=O)[C@H](CC(=O)N(CCO)Cc2ccccc2)C/C=C\CC[C@@H]1Cc1ccc(F)cc1`, “inactive”; to `C[C@H](OC(=O)n1ccnc1)[C@@H]1O[C@@]2(C)CCC[C@@H]1O2`, “inactive”.

Regarding `Brc1ccc(CN2CC[C@H]3C=CCc4cccc(c43)C2)cc1`, the Potency entry was “inactive”. Regarding `O=C(OCC(=O)N1CCCCCC1)c1ccc(Cl)nc1`, the Potency result is “inactive”.
